Screening results from PubChem.
Rv3671c inh – Rv3671c serine protease inhibitors, primary screen, biochemical, fluorescence polarization, M. tuberculosis H37Rv. inhibition, % at 5.96 µM. actives 0.048% (n = 320,000). AID 2606, 2010;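 further: extracellular domain of Rv3671c used as enzyme; 0% = enzyme with DMSO and 100% = no enzyme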
Mtb bLac sens – beta-lactam sensitization of Mtb H37Rv, H37Rv; M. tuberculosis H37Rv growth with meropenem, percent inhibition; inhibition, % at 25 µM; actives 0.27% (n = 330,000); AID 434955, 2010; call rule not given here;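 further: growth measured after seven days incubation then overnight dye step; 0% = bacteria only wells and 100% = bacteria with antibiotic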
TcdB inh – TcdB glycohydrolase inhibitors, primary screen, biochemical, single point, plate reader; TcdB glycohydrolase enzymatic assay; inhibition, % at 9.99 µM; actives 0.24% (n = 350,000); in the data active means inhibition above about 10%
MazF activator – activators of E. coli MazEF toxin-antitoxin RNase, primary screen, biochemical, fluorescence, uHTS; actives 0.32% (n = 350,000); FAM/BHQ RNA-DNA oligo cleavage fluorescence, 5 h; activation, % at 20 µM; Endoribonuclease toxin MazF (Escherichia coli (strain K12)), P0AE70; AID 504720, 2011; in the data active means activation above about 50%
Target sequence (P0AE70 whole entry, looked up): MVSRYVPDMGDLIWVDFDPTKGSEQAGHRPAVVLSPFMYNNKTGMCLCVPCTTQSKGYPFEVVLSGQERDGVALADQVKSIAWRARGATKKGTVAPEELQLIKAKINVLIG
Mtb UGM inh – M. tuberculosis UGM enzyme inhibitors, primary screen, biochemical, fluorescence polarization, single point; UDP-galactopyranose mutase (Mycobacterium tuberculosis (strain ATCC 25618 / H37Rv)), …; purified UGM, fluorescence polarization probe displacement; inhibition, % at 10 µM; actives 0.06% (n = 320,000); AID 504406, 2011; in the data active means inhibition above about 10%, passing the limit was not always enough
RecA splice inh – Mtb RecA intein splicing inhibitors, primary screen, biochemical, fluorescence, HTS; actives 0.75% (n = 290,000); inhibition, % (no concentration beside the values); cell-free RecA intein splicing; in the data active means inhibition above about 30%;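 further: 0% = vehicle wells and 100% = reference inhibitor control wells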
Rv3671c confirm – Rv3671c serine protease inhibitors, retest, confirmation, biochemical, fluorescence polarization, M. tuberculosis H37Rv | inhibition, % at 5.96 µM | actives 40% (n = 140) | shares compounds with Rv3671c inh
DNA intercalat – intercalates into DNA, flagged in counter-screen; AC50, µM; actives 60% (n = 35); shares compounds with Mtb UGM inh; acridine orange-DNA binding, fluorescence polarization;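 active means fitted AC50 no greater than ten times the top concentration tested, cut at about 17 µM in these data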
Active calls of the source: *; i = inactive; . = no result shown; + = active, no number. Sampled rows, rich in hits. Any-hit rate of the full collection: about 0.97%. Unless noted, no stated cut-off is given here; in the data, active means inhibition above about 38%; inactive means the rest.

SMILES	Rv3671c inh	Mtb bLac sens	TcdB inh	MazF activator	Mtb UGM inh	RecA splice inh	Rv3671c confirm	others
COc1ccc(NC(=O)Nc2ccc3c(c2)C(=O)N([C@H](C)CO)C[C@H](C)[C@H](CN(C)C(=O)c2ccccc2)OCCCC[C@H](C)O3)cc1	.	.	-1	.	.	.	.
C[C@@H]1CCCCO[C@@H](CN(C)C(=O)CCC(F)(F)F)[C@@H](C)CN([C@@H](C)CO)C(=O)c2cc(N(C)C)ccc2O1	.	.	-13	.	.	.	.
CN(C)/C=C1\C=C2C(=O)c3ccccc3N2C1=O	12	-7	2	.	103*	i	.	DNA intercalat=0.46*
COc1cc(OC)nc(NC(=O)COC(=O)c2cccc(Cl)c2)n1	+	0	1	-20	0	-4	-15
COc1ccc(C(C(=O)NC2CCCCC2)N(C(=O)CCl)c2ccc(OC)cc2)cc1 (configuration not stated)	-2	30	.	3	0	8	.
O=C(NCC[C@H]1CC[C@H](NC(=O)C2CCCC2)[C@@H](CO)O1)c1ccc(F)cc1	.	.	0	.	.	.	.
C/C=C/c1ccc2c(c1)O[C@@H](CN(C)C(=O)Nc1cc(F)ccc1F)[C@H](C)CN([C@@H](C)CO)S2(=O)=O	.	.	-9	.	.	.	.	DNA intercalat=>35
O=C1c2ccccc2-c2onc3ccc(NCCCn4ccnc4)c1c23	131*	31	.	-370	83*	30	135*	DNA intercalat=2.5*
CC(C)CSC1=NSC2=NC(=O)/C(=C\c3coc4ccccc4c3=O)C(=N)N12	-17	0	.	i	-12	-5	.	DNA intercalat=17*
CO[C@H]1CN(C)C(=O)c2cc(NC(=O)Nc3ccccc3F)ccc2OC[C@@H](C)N(C)C[C@H]1C	.	.	1	.	.	.	.
C[C@H](CO)N1C[C@H](C)[C@H](CN(C)S(=O)(=O)c2cccc(C#N)c2)OCc2ccccc2-c2c(n(C)c3ccccc23)C1=O	.	.	-1	.	.	.	.
CC(=O)Nc1cccc(N)c1	-4	-3	1	10	1	.	.	DNA intercalat=>35
CCOc1cc(/C=C2\N=C(C)OC2=O)cc(Cl)c1OCC(=O)OC	1	4	1	1	0	.	.
C[C@H]1CN([C@@H](C)CO)C(=O)c2cccc(NC(=O)C3CCOCC3)c2O[C@@H]1CN(C)Cc1ccccc1	.	.	0	.	.	.	.
Cc1cc(C)c2nc(C(F)(F)F)nc(NCCCN3CCCC3=O)c2c1	0	3	.	-5	0	-2	.	DNA intercalat=>35
COc1ccc(C(=O)N/N=C/c2cc3ccccc3[nH]c2=S)cc1	44*	40	.	4	5	14	45*
O=C(NCc1cccnc1)/C(=C/c1ccc(-c2cccc(C(F)(F)F)c2)o1)NC(=O)c1ccccc1	-3	20	.	9	-1	2	.
C=CCNc1cccc2c1S(=O)(=O)N[C@@H](CC(C)C)CO2	.	.	0	.	.	.	.
CCCCNC(=O)COC(=O)c1ccc(Cl)c(S(N)(=O)=O)c1	43*	-5	.	9	0	.	-5
O=c1oc(-c2ccccc2Br)nc2ccccc12	40*	61	0	1	-3	29	66*
CCOC(=O)c1ccc(NC(=O)c2cn(-c3ccccc3)nc2-c2ccncc2)cc1	193*	-2	.	-3	-4	0	-40
O=C(Cc1ccccn1)NCC[C@@H]1CC[C@H](NS(=O)(=O)c2ccccc2)[C@H](CO)O1	.	.	-1	.	.	.	.
O=C1C(CSCc2ccccc2)NC(=S)N1c1ccccc1 (configuration not stated)	98*	0	1	5	0	6	60*
C[C@H](O)C#Cc1ccc2c(c1)O[C@@H](CN(C)C(=O)Cc1ccccn1)[C@@H](C)CN([C@@H](C)CO)S2(=O)=O	.	.	-1	.	.	.	.
COc1cccc2c1C(=O)c1c(O)c3c(c(O)c1C2=O)CC(O)(C(=O)CO)CC3OC1CC(N)C(O)C(C)O1 (configuration not stated)	.	.	.	.	.	.	.	DNA intercalat=6.8*
Cc1cc(C)cc(-n2c(O)c(C=NC3CCS(=O)(=O)C3)c3ccccc3c2=O)c1 (configuration not stated)	58*	-3	.	4	-2	1	48*
O=C(Oc1cncc(Cl)c1)c1ccco1	63*	-4	.	-4	-1	-5	88*
Cc1ccc(S(=O)(=O)N(C)C[C@@H]2Oc3ccc(NC(=O)NC4CCCCC4)cc3CC(=O)N([C@@H](C)CO)C[C@@H]2C)cc1	.	.	-1	.	.	.	.
Cc1sc2ncnc(Sc3ccccc3C(=O)O)c2c1C	-3	-8	-1	5	-1	-3	.
CC(C)C#Cc1ccc2c(c1)O[C@@H](CN(C)C(=O)c1cnccn1)[C@@H](C)CN([C@H](C)CO)S2(=O)=O	.	.	0	.	.	.	.
